Values without a mark were called inactive. The rule behind the calls is not given here.

A short description of the assay: inhibitors of orthopox early gene expression, dose response, cell-based, single fluorophore reporter, dry powder (AID 1117273). To be noted: orthopoxvirus-infected cells, early gene fluorescent reporter; at 10 µM; stronger effect = higher value.
Take `C[C@@H](O)C#Cc1ccc2c(c1)O[C@@H](CN(C)Cc1ccc(-c3ccc(Cl)cc3)cc1)[C@@H](C)CN([C@@H](C)CO)S2(=O)=O`: the inhibition (usually the relative decrease from the control value, in per cent) was 17.2%.

In the case of `Cc1cccc(-c2ccc(CN(C)C[C@@H]3Oc4cc(C#C[C@@H](C)O)ccc4S(=O)(=O)N([C@@H](C)CO)C[C@@H]3C)cc2)c1`, the inhibition is 48%.

On to `Cc1ccccc1-c1ccc(CN(C)C[C@@H]2Oc3cc(C#C[C@@H](C)O)ccc3S(=O)(=O)N([C@@H](C)CO)C[C@@H]2C)cc1`, for which the inhibition is 63.3%.

For the compound `COc1ccccc1-c1ccc(CN(C)C[C@@H]2Oc3cc(C#C[C@@H](C)O)ccc3S(=O)(=O)N([C@@H](C)CO)C[C@@H]2C)cc1`, the inhibition is -12.9%.

Regarding `C[C@@H](O)C#Cc1ccc2c(c1)O[C@@H](CN(C)Cc1ccc(-c3ccccc3Cl)cc1)[C@@H](C)CN([C@@H](C)CO)S2(=O)=O`, the inhibition is 59.3%.

For the compound `C[C@@H](O)C#Cc1ccc2c(c1)O[C@@H](CN(C)Cc1ccc(-c3cccc(Cl)c3)cc1)[C@@H](C)CN([C@@H](C)CO)S2(=O)=O`, the inhibition is 48.5%.

Turning to `Cc1ccc(-c2ccc(CN(C)C[C@@H]3Oc4cc(C#C[C@@H](C)O)ccc4S(=O)(=O)N([C@@H](C)CO)C[C@@H]3C)cc2)cc1`, the inhibition was 32.5%.

Source of the values: PubChem BioAssay AID1117273 (Broad Institute, 2014).
